Source: PubChem BioAssay (several laboratories)
Sampled rows, rich in hits. Any-hit rate of the full collection: about 27%.
CYP2C9 inh: human CYP2C9 inhibition. CYP2C9 Supersomes, luciferin-H conversion, luminescence. inhibition, % at 5 µM. P11712. hit rate 20% among 96,000;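 active means blocking of liver enzyme CYP2C9 beyond about 50% at 5 µM, limit read from the data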
Cav3 T inh: human Cav3.2 channel inhibition, primary screen. hit rate 4% among 100,000. B-score at 10 µM. O95180. Cav3.2-expressing cells, Fluo-4 calcium fluorescence FDSS; stronger effect = lower value;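 active means single-dose well whose peak fluorescence ratio is a statistical outlier from its plate by either plate-standardised score or position-corrected B-score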
CYP2C9 act: activators of human CYP2C9; P11712; recombinant CYP2C9, luciferin-H conversion, luminescence; stronger effect = higher value; factor 1 = untreated enzyme, 0 = blocked; activation factor at 5 µM; hit rate 1.4% among 96,000; AID 1024;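 active means activation factor of 2 or more for CYP2C9 at a 5 µM dose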;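 further: 0 = sulfaphenazole-blocked wells and 1 = vehicle-only wells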
CYP2C19 inhib: human CYP2C19 inhibition; inhibition, % at 5 µM; CYP2C19 Supersomes, luciferin-H EGE luminescence, 30 min; hit rate 21% among 96,000; P33261;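 active means CYP2C19 inhibition above a set limit at 5 µM in the primary screen, cut at about 50% in these data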;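 further: plate controls were negative control wells for no effect and 2.5 mM tranylcypromine positive control for full effect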
Pyk2 oligo antag: Pyk2 (human) oligomerization antagonism; z-score (the deposit names both 25 µM and 10 µM); Q14289; Q293 cells, Pyk2 FERM NanoBiT luminescence; stronger effect = lower value; hit rate 0.83% among 99,000;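 active means Z-score of -3 or lower, scaled per plate to the spread of control and sample wells; inactive means z-score above -3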;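 further: negative z-score means lost luminescence so less FERM oligomerization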
Target sequence (Q14289 whole entry, looked up): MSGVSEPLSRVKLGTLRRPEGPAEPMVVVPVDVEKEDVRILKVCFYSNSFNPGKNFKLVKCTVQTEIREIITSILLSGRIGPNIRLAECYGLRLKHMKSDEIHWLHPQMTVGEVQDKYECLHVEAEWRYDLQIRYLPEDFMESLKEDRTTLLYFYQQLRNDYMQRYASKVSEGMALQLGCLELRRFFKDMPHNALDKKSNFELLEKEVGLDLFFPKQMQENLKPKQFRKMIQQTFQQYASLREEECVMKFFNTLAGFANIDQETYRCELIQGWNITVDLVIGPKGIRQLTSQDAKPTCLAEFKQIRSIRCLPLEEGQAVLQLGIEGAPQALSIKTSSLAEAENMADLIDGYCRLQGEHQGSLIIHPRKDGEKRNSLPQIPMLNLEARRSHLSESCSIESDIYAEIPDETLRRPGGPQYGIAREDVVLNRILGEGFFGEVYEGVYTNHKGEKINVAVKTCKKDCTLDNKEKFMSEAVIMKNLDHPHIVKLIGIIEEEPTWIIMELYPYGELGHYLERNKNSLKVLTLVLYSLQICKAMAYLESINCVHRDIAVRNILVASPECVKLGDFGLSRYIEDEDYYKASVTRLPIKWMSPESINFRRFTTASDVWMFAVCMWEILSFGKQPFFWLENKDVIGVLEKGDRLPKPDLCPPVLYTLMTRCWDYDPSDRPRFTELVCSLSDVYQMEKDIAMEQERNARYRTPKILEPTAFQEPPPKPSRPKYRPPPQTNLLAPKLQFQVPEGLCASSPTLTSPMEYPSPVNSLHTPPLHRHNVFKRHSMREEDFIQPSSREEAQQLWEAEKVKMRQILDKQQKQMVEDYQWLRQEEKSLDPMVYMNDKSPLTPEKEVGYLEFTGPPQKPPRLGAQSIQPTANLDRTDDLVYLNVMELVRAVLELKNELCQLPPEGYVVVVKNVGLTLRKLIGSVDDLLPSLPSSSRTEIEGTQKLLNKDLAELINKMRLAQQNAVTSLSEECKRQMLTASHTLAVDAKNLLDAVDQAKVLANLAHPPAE
CYP2C19 activ: increases human CYP2C19 enzyme activity | 96,000 tested, under 10 active | AID 1025 | activation factor at 5 µM | recombinant CYP2C19, luciferin-H EGE luminescence; stronger effect = higher value; 0 = fully inhibited enzyme, 1 = untreated enzyme;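 active means activation factor of at least 2 at 5 µM in the primary screen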;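 further: 0 = wells with 2.5 mM tranylcypromine and 1 = vehicle-only wells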
* = called active by the depositor; . = no result shown.

SMILES | CYP2C9 inh | Cav3 T inh | CYP2C9 act | CYP2C19 inhib | Pyk2 oligo antag | CYP2C19 activ
COc1ccc(/C=N/n2c(SC)nnc2-c2ccccc2)cc1C | 32 | -1.6 | 0.7 | 54* | 0.13 | 0.5
CSc1nc(C)cc(SCC(=O)Nc2ccccc2)n1 | 67* | 0.041 | 0.3 | 90* | 0.08 | 0.1
CCOc1ccc(CCNC(=O)C2CCN(c3nnc(-n4cccc4)s3)CC2)cc1OCC | 82* | 0.77 | 0.2 | 43 | 1.4 | 0.6
Cc1ccccc1OCCN1C(=O)NC2(CCc3ccccc32)C1=O (centres undefined) | -95 | -0.24 | 2* | 35 | -0.43 | 0.7
COc1ccc(Oc2nccc(OC)c2C#N)cc1 | 20 | 0.37 | 0.8 | 45 | 1.2 | 0.5
Cc1cccc(NC(=O)c2ccccc2O)c1C | 34 | -1.1 | 0.7 | 16 | -0.63 | 0.8
COC(C[C@H]1O[C@H]1C(=O)COCc1ccccc1)OC | . | 0.25 | . | . | . | .
CSc1nsc(SCc2ccc(F)cc2)n1 | 9 | 0.33 | 0.9 | 79* | -0.12 | 0.2
CCNc1nc(NC(C)C)nc(N(C#N)Cc2ccccc2)n1 | 8 | . | 0.9 | 24 | -2.4 | 0.8
CNc1nc(C)c(C(=O)OCC(=O)OC)s1 | 5 | . | 1 | 6 | 1.7 | 0.9
O=C(c1cnccn1)N1CCN(C/C=C/c2ccccc2)CC1 | 3 | 0.8 | 1 | 8 | 0.23 | 0.9
Cc1cc2cc(CNC(=O)Cc3cccs3)ccc2n1C | . | -4.2* | . | . | . | .
COc1cccc(-c2[nH]nc3c2C(c2ccoc2)C(C#N)=C(N)O3)c1 (centres undefined) | 50 | 0.08 | 0.5 | 87* | 0.15 | 0.1
NC(=O)c1ccc([N+](=O)[O-])cc1SCc1ccccc1 | 24 | 0.11 | 0.8 | 29 | 0.58 | 0.7
Cc1cc(C(=O)CSc2nnc(-c3ccc(Cl)cc3)n2CC2CCCO2)c(C)n1C (centres undefined) | -76 | . | 1.8 | 14 | 0.1 | 0.9
COc1cc(OC)c2c(C)cc(=O)oc2c1C(CCN1CCOCC1)c1ccc(N(C)C)cc1 (centres undefined) | . | -0.97 | . | . | . | .
CCOC(=O)CSc1nc2cc(C(=O)N3CCC(C(N)=O)CC3)ccc2c(=O)n1-c1ccccc1 | 59* | -0.15 | 0.4 | 26 | 0.41 | 0.7
O=C(O)CCc1nc(-c2ccccc2Cl)no1 | -12 | 0.95 | 1.1 | -4 | 0.43 | 1
CC(C)c1ccc(Oc2cccc(C(=O)/C(C#N)=C/N(C)C)c2)cc1 | 85* | -2.4 | 0.1 | 98* | -1.3 | 0
CC(C)OC(=O)CSc1nnc(CNc2ccc(Cl)cc2)n1Cc1ccccc1 | . | -6.7* | . | . | -0.7 | .
CC(=O)N/C(=C/c1ccc2c(c1)OCO2)C(=O)NCC(=O)O | . | . | . | . | 0.68 | .
N#CC1=C(SCc2ccccc2)NC(=O)CC1c1ccccc1 (centres undefined) | . | 0.023 | . | . | -1.6 | .
CCOC(=O)N1CCN(S(=O)(=O)c2cc(OCC(=O)NC3CCCCC3)c(C)cc2Cl)CC1 | 62* | -1.6 | 0.4 | 54* | -0.23 | 0.5
COc1ccc(S(=O)(=O)NC2CCCC2)c(Cl)c1Cl | 54* | -0.54 | 0.5 | 98* | -1.1 | 0
COc1ccc(Cc2ccc(OC)c(N)c2)cc1N | -6 | -1.9 | 1.1 | 66* | -0.3 | 0.3
SMILES | CYP2C9 inh | Cav3 T inh | CYP2C9 act | CYP2C19 inhib | Pyk2 oligo antag | CYP2C19 activ
O=C(Nc1cccc(O)c1)c1ccc(Br)cc1 | 29 | -0.012 | 0.7 | 52* | 0.94 | 0.5
CCn1c(C(=O)N2CCc3ccccc3C2)cc2sccc21 | -13 | -5.6* | 1.1 | 63* | . | 0.4
CCCCN1CC[C@H]2C=CC[C@@H](C(=O)Nc3nccs3)[C@H]2C1=O | . | 0.83 | . | . | . | .
Cc1cc(C)n(CCc2nc(-c3ccco3)cs2)n1 | -1 | -0.24 | 1 | 32 | -0.43 | 0.7
CN1CCN(c2ncnc3c2[nH]c2ccc(F)cc23)CC1 | 9 | 0.73 | 0.9 | 10 | 0.65 | 0.9
CC1CCCCN1S(=O)(=O)c1ccc(C(=O)Nc2nnc(-c3ccccc3Cl)o2)cc1 (centres undefined) | 22 | . | 0.8 | 28 | -2.3 | 0.7
CCCN(CCC)C1CC(=O)N(Cc2ccccc2)C1=O (centres undefined) | 12 | -0.17 | 0.9 | 85* | -0.1 | 0.2
O=C(Oc1cccc(N2C(=O)CCC2=O)c1)C1CC(=O)N(c2ccc(F)cc2)C1 (centres undefined) | 8 | -0.34 | 0.9 | -13 | 0.18 | 1.1
O=S(=O)(NCc1cccs1)c1cccc(S(=O)(=O)N2CCCCC2)c1 | 21 | -0.63 | 0.8 | 52* | 0.61 | 0.5
Cc1nn(C(C)C(=O)NCC2CCCO2)c(=O)c2cc3occc3n12 (centres undefined) | -14 | . | 1.1 | 3 | 1.6 | 1
Cc1cccc(NC(=O)C2(C)CC3c4ccccc4C2c2ccccc23)c1 (centres undefined) | 14 | 0.45 | 0.9 | -2 | 0.54 | 1
CCOC(=O)CCCNC(=O)COc1ccccc1C#N | 3 | -0.079 | 1 | 33 | 1.9 | 0.7
CCSc1nc2ccccc2n1CCOc1ccccc1 | . | -3.8* | . | . | -1.2 | .
COc1c(Cl)cc(C(=O)Nc2ccccc2-c2ccccc2)cc1Cl | 43 | . | 0.6 | 32 | -0.87 | 0.7
Cc1nc2c3ccccc3[nH]c(=O)n2n1 | . | 0.53 | . | . | 0.31 | .
O=C(NCC(c1cccnc1)N1CCN(c2ccccc2)CC1)c1ccco1 (centres undefined) | . | -0.019 | . | . | 0.67 | .
COc1ccc(C2=NOC(C(=O)NCc3ccccc3)C2)cc1 (centres undefined) | -36 | . | 1.4 | 34 | 0.63 | 0.7
CC(Oc1ccc(-c2ccccc2)c(F)c1)c1ccn(S(=O)(=O)c2ccc(Cl)cc2)n1 (centres undefined) | 68* | -5.1* | 0.3 | 32 | -0.22 | 0.7
CCC(C)(C)n1nnnc1CN1CCc2ccccc21 | 13 | 0.79 | 0.9 | 61* | -0.23 | 0.4
Cn1c(N2CCN(C(=O)Nc3ccc(C(F)(F)F)cc3)CC2)nc2ccccc21 | 23 | 0.44 | 0.8 | 21 | 0.73 | 0.8
O=C(CCc1ccc(S(=O)(=O)NC2CCCCC2)cc1)NCc1ccc(Cl)cc1 | 44 | -0.74 | 0.6 | 21 | 0.2 | 0.8
COc1ccc(N(CC(=O)O)S(=O)(=O)c2c(C)n[nH]c2C)cc1 | -14 | -0.36 | 1.1 | -12 | 0.24 | 1.1
CN1CCN(c2cc3c(c4c2[nH]c2ccccc24)C(=O)CC(C)(C)C3)CC1 | 78* | . | 0.2 | 61* | . | 0.4
S=c1[nH]nc(-c2ccco2)n1Cc1ccccc1 | 50* | 0.084 | 0.5 | 38 | 0.61 | 0.6
CCN=C1NN=C(c2ccc(C)cc2)CS1 | 20 | -0.6 | 0.8 | 27 | -0.52 | 0.7
COc1ccccc1N1CCN(C(c2ccc(Cl)cc2)c2nnnn2C(C)(C)C)CC1 (centres undefined) | 87* | -3.8 | 0.1 | 89* | -2.5 | 0.1
C=CCn1c(-c2cc(Cl)ccc2OC)n[nH]c1=S | 50* | . | 0.5 | 82* | 1 | 0.2
CN1CCN(C(=S)NCCc2ccccc2)CC1 | -4 | 0.46 | 1 | 64* | 1.4 | 0.4
